Measurements reported in PubChem BioAssay AID651640 (Broad Institute, 2012).
“And” between values parts separate entries of the source, which are not always exact repeats. Identical values can stand only once. In all, about 350,000 compounds went through this assay and about 6,000 (1.7%) were called active. About 5% were inconclusive and are not listed. The sample holds actives, similar compounds and a random draw of the others, so the mix is not that of the screen. No stated cut-off is given here; in the data, active means CPE inhibition above about 20% (passing the limit was not always enough); inconclusive means no clear call, values can overlap the other calls; tested in BHK-21 cells.

Test: inhibitors of DENV2 cytopathic effect, primary screen, cell-based, plate reader, single concentration (AID 651640);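 further: 0% = median of neutral control wells and 100% = median of positive control wells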
Conditions: DENV2-infected cells, cytopathic effect rescue, at 9.99 µM, stronger effect = higher value

CPE inhibition, active:
CCCCCCCCCCCCN1[C@@H](CC(C)=O)c2cc(F)cc(F)c2S1(=O)=O 37.7%
O=C(Cc1cccnc1)N[C@H]1CC[C@H](CCn2cc(-c3ccccc3F)nn2)O[C@H]1CO 20%
CN1C(=O)c2cc(NC(=O)C3CCCC3)ccc2OC[C@@H]2O[C@@H](CC(=O)NCCc3ccncc3)CC[C@@H]21 26.3%
C[C@H](CO)N1C[C@H](C)[C@H](CN(C)C(=O)Nc2ccc(F)cc2)Oc2c(NC(=O)c3cnccn3)cccc2C1=O 29.3%
Cc1ccc(S(=O)(=O)N(C)C[C@H]2OCCCC[C@@H](C)Oc3ccc(NS(C)(=O)=O)cc3C(=O)N([C@H](C)CO)C[C@@H]2C)cc1 24.2%
O=C(Nc1ncccc1O)c1ccc(S(=O)(=O)N2CCCCCC2)cc1 71.9%
Cc1ccc(S(=O)(=O)Nc2ccc3c(c2)C(=O)N([C@@H](C)CO)C[C@H](C)[C@@H](CN(C)Cc2ccc4c(c2)OCO4)O3)cc1 21.2%

CPE inhibition, inactive:
C[C@H](CO)N1C[C@H](C)[C@@H](CN(C)C)Oc2ccc(NS(=O)(=O)c3cccs3)cc2C1=O -7.81%
CCCN1C(=O)c2[nH]nc(-c3ccccc3)c2C1c1ccccc1 (stereo unspecified) 1.19%
COCC(=O)N1[C@H](CO)[C@@H](c2ccccc2)[C@H]1CN(C)C(=O)c1ccncc1 -13.8%
COc1ccccc1CCNC(=O)CN1C(=O)NC2(CCCC2)C1=O -7.14%
C[C@@H]1CCCCO[C@@H](CN(C)C(=O)Nc2ccc(F)cc2)[C@H](C)CN([C@@H](C)CO)C(=O)c2cc(NS(C)(=O)=O)ccc2O1 -6.59%
O=C(COc1ccc2c3c(c(=O)oc2c1)CCC3)NC1CCCCC1 2.16%
C=CCN=C1NC(c2cccc(C(F)(F)F)c2)C(C(=O)OC)=C(C)N1C (stereo unspecified) 2.58%
O=C(C[C@@H]1C[C@@H]2c3cc(NC(=O)CC4CC4)ccc3O[C@@H]2[C@@H](CO)O1)NCCN1CCCCC1 1.09%
Cc1ccc2cc(C)c(N3CCN(c4ccc(F)cc4)CC3)nc2c1 -3.88%
CO[C@H]1CN(C)C(=O)c2ccc(NC(=O)Nc3ccc(Cl)cc3)cc2OC[C@H](C)N(C(=O)Nc2c(C)noc2C)C[C@@H]1C 1.51%
CC(C)NC(=O)N[C@H]1CC[C@H](CC(=O)NC2Cc3ccccc3C2)O[C@H]1CO -2.08%
COc1ccccc1NC(=O)N1C[C@H]2[C@@H](c3ccccc31)[C@@H](CO)N2C(=O)C1CCCC1 -7.24%
COc1ccc(NC(=O)Nc2ccc3c(c2)C(=O)N([C@@H](C)CO)C[C@H](C)[C@H](CN(C)S(=O)(=O)c2ccccc2)OCCCC[C@@H](C)O3)cc1 0.841%
C[C@@H]1CCCCO[C@H](CN(C)Cc2ccc3c(c2)OCO3)[C@H](C)CN([C@@H](C)CO)C(=O)c2cc(NS(=O)(=O)c3cccs3)ccc2O1 -2.06% and 0.641%
CC(C)C#Cc1ccc2c(c1)O[C@@H](CN(C)C(=O)Nc1ccccc1)[C@H](C)CN([C@H](C)CO)S2(=O)=O -2.16%
C[C@H]1COC(=O)[C@H](CC(=O)OC(C)(C)C)C/C=C\C[C@@H](CC(=O)N[C@H](CO)Cc2ccccc2)C(=O)N1 15.2%
CC(=O)Nc1ccc2c(c1)C(=O)N(C)[C@@H]1CC[C@@H](CC(=O)NCC3CCCCC3)O[C@@H]1CO2 -1.94%
COC(=O)c1ccc(NC(=O)CSc2nc(N)c(NC(=O)c3ccc(Br)o3)c(=O)[nH]2)cc1 -4.82%
Cc1cccc(S(=O)(=O)N2C[C@@H](O)COC[C@H]3O[C@H](CC(=O)N4CCN(C)CC4)CC[C@@H]32)c1 0.654%
Cc1ccc(S(=O)(=O)N2[C@@H](c3ccccc3F)C(C(=O)O)=CC[C@H]2c2ccc(Cl)cc2)cc1 -10.7%
C[C@@H]1CN([C@H](C)CO)C(=O)Cc2cc(NC(=O)Nc3ccccc3)ccc2O[C@@H]1CN(C)Cc1ccc(C(F)(F)F)cc1 -6.47%
C[C@@H]1CN([C@H](C)CO)C(=O)c2cc(C3=CCCC3)cnc2O[C@H]1CN(C)C 0.588%
O=S(=O)(c1ccccc1)N1CC[C@@H]2[C@@H](CO)Nc3ccc(C#Cc4cccc(F)c4)cc3[C@@H]21 1.91%
Cc1cc(C)cc(NC(=O)NC2CCN(CC(=O)Nc3cccc(Cl)c3C)CC2)c1 -4.01%
Cc1noc(C)c1NC(=O)Nc1ccc2c(c1)C(=O)N([C@@H](C)CO)C[C@H](C)[C@H](CN(C)Cc1ccc(C(=O)O)cc1)OCCCC[C@@H](C)O2 -4.14%
CCCC(=O)Nc1ccc2c(c1)OC[C@H](C)N(C(=O)C1CCCC1)C[C@@H](C)[C@H](OC)CN(C)C2=O -8.69%
C[C@H](CO)N1C[C@H](C)[C@H](CN(C)Cc2ccncc2)Oc2ncc(C#Cc3cccc(F)c3)cc2C1=O 13.5%
C/C=C/c1ccc([C@@H]2[C@H](CO)N(C(=O)c3cnccn3)C23CN(C(C)=O)C3)cc1 3.48%
CC(=O)c1ccc(S(=O)(=O)NCC2CCN(C(=O)C(=O)c3cccs3)CC2)cc1 -2.02%
